Experimental data from article PMC13494018.
Unmarked numbers belong to inactive results. No rule for the calls is given here.

B1: design_607_777643b9-bd23-49d1-80ae-2b1434974efa_2203_dldesign_0_cycle1_af2pred (protein)
chain: SAVEKEKEELKKEVEEAKKEAEKVIAGGTLEEGAKVADKAYQLAAEAASLGPEAEDIEKEAREVARRLREYGKERRA
B2: design_607_777643b9-bd23-49d1-80ae-2b1434974efa_2234_dldesign_0_cycle1_af2pred (protein)
chain: SAAVKAAAEKAIAAFEAVAKKAKKAAEEGAKPEEVEKLRKELEKARKAGKEVAKKAAADPELVKKLSNAAFEAYEAIAEAAFAA
B3: design_607_777643b9-bd23-49d1-80ae-2b1434974efa_2236_dldesign_0_cycle1_af2pred (protein)
chain: EAKKYAEKAEKLAKEAEESTDDYEKAKKYAEEARKYAKKAVAYAKANPEDKEAKELAKKAIEAAHKAQEALAEAKAN
B4: design_607_777643b9-bd23-49d1-80ae-2b1434974efa_2248_dldesign_0_cycle1_af2pred (protein)
chain: AAAEAAAKAKEAAKKAAAIAKEGIAKQEKAAKEGDAEKVREIAKEVRTKLAAEAKATPEGAKAYAAAAHDVYEAAAEYSQEAKKAK
B5: design_607_777643b9-bd23-49d1-80ae-2b1434974efa_2258_dldesign_0_cycle1_af2pred (protein)
chain: AAVEEAKAALKKRYEKALKLAKEASEELYKEVVEKYKEYVAAAEAAKDPAEKVAALTAGNAFMYELIAEARSEIERKKEE
B6: design_607_777643b9-bd23-49d1-80ae-2b1434974efa_2270_dldesign_0_cycle1_af2pred (protein)
chain: AAADATVDAAIAKLRALGKEYPEGADAFNQLADNLKKAAAKAKTPEAKIAAAKKAMATAEHILKTTKEAEERAKKRKEEEEK
B7: design_607_777643b9-bd23-49d1-80ae-2b1434974efa_2272_dldesign_0_cycle1_af2pred (protein)
chain: NTQKAADKFSEAVRNLREAAKLGGEEVKEMAEKAILAAADDPEKGVEQAEKLLKYVKENVSEEVAKLVEEALKNFKEMAKLLN
B8: design_607_777643b9-bd23-49d1-80ae-2b1434974efa_2298_dldesign_0_cycle1_af2pred (protein)
chain: VTPEELAEAAKKKDELLDAAFAALQAAKTVEEVEAVAKEFLAKAEELGKDPRYAAAAESFKKILTRMKEAAVKAIK
B9: design_607_777643b9-bd23-49d1-80ae-2b1434974efa_2300_dldesign_0_cycle1_af2pred (protein)
chain: GKKEEAKKYAEEAKKKIKELAKKAEKSTDEEEVKKLAEKARELAKKAIEYAKKELTPEEAAKVAKELSEAAHEAHEAAAIGLFNIRKK
B10: design_607_777643b9-bd23-49d1-80ae-2b1434974efa_2342_dldesign_0_cycle1_af2pred (protein)
chain: SEAQKEGKAFSAMMKTASEKGKELSKKTGTPLAEMAKIVQDIADAYAKGPEEIKKVAKTPEAKELATAAYDTYEKTYKA
B11: design_607_777643b9-bd23-49d1-80ae-2b1434974efa_2358_dldesign_0_cycle1_af2pred (protein)
chain: MEEEAKRILEEAEKKAKEAEAIAKSGKNTKEAEKLAREALKLVKENAPIIPKEEALKAAKKALEVLFEATEAAN
B12: design_607_777643b9-bd23-49d1-80ae-2b1434974efa_2448_dldesign_0_cycle1_af2pred (protein)
chain: SAEEEAKKLLEEAKKLAEEAGKSKDPEEAEKLAREAIKLAEKAAKLGLKEEASKVAHLARENLAEAQYRYRKEKK
B13: design_607_777643b9-bd23-49d1-80ae-2b1434974efa_2469_dldesign_0_cycle1_af2pred (protein)
chain: KKITMEEQETLVNSSDDAAYYDVINTPEAAEKAKEAKATRDSLVAKWKAEDPEGGEKLKKVADHIYENSYKISKRILEEKKE
B14: design_607_777643b9-bd23-49d1-80ae-2b1434974efa_2486_dldesign_0_cycle1_af2pred (protein)
chain: AAEKEAAKAEAAKLVEEAADAAVEKGAEGVEAIIKELEKAAKAASPEARVYYEKAIRTAKSLAEDVKELEN
B15: design_608_fd41b8f9-4da9-4c78-93ec-aaa316ed4933_3_dldesign_0_cycle1_af2pred (protein)
chain: GMEEESKAYKEALDKLSELGKEAEKAAKKGNEEVRKKLLKLKEEAEKKLDEGFEKGKEAAKEAKKFIEEKLKEVKKLLKELE
B16: design_608_fd41b8f9-4da9-4c78-93ec-aaa316ed4933_71_dldesign_0_cycle1_af2pred (protein)
chain: AKEEKEKEIEKLKKKAERLAERAKKVAEEAEKAGFEEVAKKIKEKAKELEKAAESMKEDYEKGKKEASEKAGELSEVMAEAKYLLAKK
B17: design_608_fd41b8f9-4da9-4c78-93ec-aaa316ed4933_161_dldesign_0_cycle1_af2pred (protein)
chain: ITEEQKKVAEKLVERAEEVGKKAIEAGYPELGKKVLELAKETRKALEVSAEEAAKKAAELAQLKAEAEFEIKK
B18: design_608_fd41b8f9-4da9-4c78-93ec-aaa316ed4933_178_dldesign_0_cycle1_af2pred (protein)
chain: AATEEANKALLEAKEAIVDAYNEKYKLDPEEGKKLRKELLKKLAEAYASENAAEKLKEIKKEAKKLAEEYEKKN
B19: design_608_fd41b8f9-4da9-4c78-93ec-aaa316ed4933_199_dldesign_0_cycle1_af2pred (protein)
chain: AEEYRKKAKELAEKAKKYVEKLKADPENAEEYYKKAVEYIHKLYELAAEAESEGHPEVAKEIRELARKIGEEAKKAYEEVKA
B20: design_608_fd41b8f9-4da9-4c78-93ec-aaa316ed4933_209_dldesign_0_cycle1_af2pred (protein)
chain: AEEEEEKKREKLLEEAKKLGKEAAKYVKKAIAKGKTEEATALAAEASKALLALYDLDAAGEPYEKAKAEYDKIKELTEKIKALAE
B21: design_608_fd41b8f9-4da9-4c78-93ec-aaa316ed4933_228_dldesign_0_cycle1_af2pred (protein)
chain: GEEVIKEIAEEEIKEAEKTLKEAEKLLKKGGTEEAKEAVEKAKEYIKKGKEKLEEGDYKTAYSLATLGKHNAEIAIKLIKEKN
B22: design_608_fd41b8f9-4da9-4c78-93ec-aaa316ed4933_265_dldesign_0_cycle1_af2pred (protein)
chain: GLKEELRKLATQYMHEAAEYAAEAEHLANRGGDLAEVEEAAKKAKEYAEKSIELMKEAGTEEEYEKAKKVAEKLIARAEAALKKK
B23: design_608_fd41b8f9-4da9-4c78-93ec-aaa316ed4933_287_dldesign_0_cycle1_af2pred (protein)
chain: MEAENMEKAIKKLREGKAALKTTPEEAARVLRAQAKELKELAKKSSPENAAFMETQAKAMEKKAKELEAKAAA
B24: design_608_fd41b8f9-4da9-4c78-93ec-aaa316ed4933_323_dldesign_0_cycle1_af2pred (protein)
chain: VLEEVLKLGKEAAEALLKPNGKEEAAKLVEEAEKVVKSHPNAPTEASYVLVTMRRAVRKPDHEEGAKRVREAVEEAE
B25: design_608_fd41b8f9-4da9-4c78-93ec-aaa316ed4933_446_dldesign_0_cycle1_af2pred (protein)
chain: LEATAEAYAEAILHAGEEAAKVAKKLSEELAEEVRKKAEEFAKKALDDPSKAKEYLKKAREYFKKVVEEVKEKL
B26: design_608_fd41b8f9-4da9-4c78-93ec-aaa316ed4933_509_dldesign_0_cycle1_af2pred (protein)
chain: EEEKSKLTREAADAVRTFGKNATKARPEMSRLEVMDKIDAGLENPELLKETTEEYAEAAKEKGLEEDAEKIKESGKILLKYVKE
B27: design_608_fd41b8f9-4da9-4c78-93ec-aaa316ed4933_536_dldesign_0_cycle1_af2pred (protein)
chain: NNAEASKLAHEGYEYRAEGAQLSKKNPAKAAVLFEEAAKKFAEAAKLAEDPEDKKLLQAYADRALAEAKKAAAEAAKALA
B28: design_608_fd41b8f9-4da9-4c78-93ec-aaa316ed4933_544_dldesign_0_cycle1_af2pred (protein)
chain: AAAAAAEAAAKVAKVKELAKEAAEDPSKAPEVYKEGKKIADAATPETAAAIAAEMHKGHEERAENSWKRSRE
B29: design_608_fd41b8f9-4da9-4c78-93ec-aaa316ed4933_581_dldesign_0_cycle1_af2pred (protein)
chain: SEELEKVKKLLEKGIETAKKNPVKGASLLLKAEHMAKQLAEKKKGTEEAKELEELSKKAKEEFDKAAKKISE
B30: design_608_fd41b8f9-4da9-4c78-93ec-aaa316ed4933_615_dldesign_0_cycle1_af2pred (protein)
chain: DPAEELAKKLLEIADLAAKPETLEKALEEAEKLKEEALKLAEKYADDPALKKKYLKAAKTAESFIEDIKRSKEL
B31: design_608_fd41b8f9-4da9-4c78-93ec-aaa316ed4933_627_dldesign_0_cycle1_af2pred (protein)
chain: SEKKKVGEEAYKVASRALSIAYAKGDKEFEEKAEELLEKVEEVKKNGNLEEAKKALEEAKALLKEAEKLAKER
B32: design_608_fd41b8f9-4da9-4c78-93ec-aaa316ed4933_669_dldesign_0_cycle1_af2pred (protein)
chain: KEELKKALEKTRKEVKAAAAGKPQDVIDVIRKGAKEAEKLNKNAGILLEAAANRAEFAGATPAEAAAIALKAIERAEKE
B33: design_608_fd41b8f9-4da9-4c78-93ec-aaa316ed4933_704_dldesign_0_cycle1_af2pred (protein)
chain: DAAAATARALADQAVAAGKAGEEGDLATAKAARETLAALREELRKLVEEDPSVAPYASAGMAEGYQAIAEGFKKNS
B34: design_608_fd41b8f9-4da9-4c78-93ec-aaa316ed4933_750_dldesign_0_cycle1_af2pred (protein)
chain: GEETEKLKKELEKAEKEAKEALKKAKELTKEEAKKLLSEQAAKVAELAAESSKDKEVSKEAKKVLKEVRKEGKEILEEK
B35: design_608_fd41b8f9-4da9-4c78-93ec-aaa316ed4933_796_dldesign_0_cycle1_af2pred (protein)
chain: EEAKEKAKKLEEEALKKAKEAGELIGKPKQVVHLTKLAIEDPELIPLAKKAILEAAKELKKKDPEKGKKAEELAKEMEKYVKEANKLK
B36: design_608_fd41b8f9-4da9-4c78-93ec-aaa316ed4933_913_dldesign_0_cycle1_af2pred (protein)
chain: ATLAELSAAFAKAYELIAEGEKASPEEGVKLMEKAKEEVEAARKLAEASADKEAALAGVERLAKRVEENKAKAEAKLKAA
B37: design_608_fd41b8f9-4da9-4c78-93ec-aaa316ed4933_922_dldesign_0_cycle1_af2pred (protein)
chain: GETEKLREEAQKLMDEAVDLLDKAKTEEEVEKAVEIAEEAYKVAAKATPEIAESALKGYKGLKKMAEEIKKVLKK
B38: design_608_fd41b8f9-4da9-4c78-93ec-aaa316ed4933_998_dldesign_0_cycle1_af2pred (protein)
chain: SELAKKAIEHLKKAIELAKTDPKYAPQIIAAAKAAIAALEKGDYEKAYKEASKALSIAYAAGNKEAEEELSEALYYIVKASK

Target: VTCN1, Q7Z7D3
Sequence (Q7Z7D3 whole entry): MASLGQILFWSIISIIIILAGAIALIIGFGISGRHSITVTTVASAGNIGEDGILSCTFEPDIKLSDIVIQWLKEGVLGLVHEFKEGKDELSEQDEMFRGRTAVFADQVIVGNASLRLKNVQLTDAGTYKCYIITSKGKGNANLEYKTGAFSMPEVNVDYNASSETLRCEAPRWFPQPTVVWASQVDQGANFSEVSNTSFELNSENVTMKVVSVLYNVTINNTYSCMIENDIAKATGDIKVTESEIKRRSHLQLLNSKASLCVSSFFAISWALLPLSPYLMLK

Row | Binder | binding in a display sort
1 | B1 | not found
2 | B2 | not found
3 | B3 | not found
4 | B4 | not found
5 | B5 | not found
6 | B6 | not found
7 | B7 | not found
8 | B8 | not found
9 | B9 | not found
10 | B10 | not found
11 | B11 | not found
12 | B12 | not found
13 | B13 | not found
14 | B14 | not found
15 | B15 | not found
16 | B16 | not found
17 | B17 | not found
18 | B18 | not found
19 | B19 | not found

Row | Binder | binding in a display sort
20 | B20 | not found
21 | B21 | not found
22 | B22 | not found
23 | B23 | not found
24 | B24 | not found
25 | B25 | not found
26 | B26 | not found
27 | B27 | not found
28 | B28 | not found
29 | B29 | not found
30 | B30 | not found
31 | B31 | not found
32 | B32 | not found
33 | B33 | not found
34 | B34 | not found
35 | B35 | not found
36 | B36 | not found
37 | B37 | not found
38 | B38 | not found
